Source: PubChem (National Center for Advancing Translational Sciences (NCATS))
The list is not random: actives were taken first. Their share in the collection is about 6.2%.
MARV entry inh: qHTS for inhibitors of binding or entry into cells for Marburg Virus | Marburg virus pseudotyped entry inhibition, cell reporter | Potency, µM (titrated, usually from 37.8 µM), for the others: at the top dose activity change, negative = inhibition, hits mostly inhibitors | 300,000 compounds, 1.8% hits | AID 540276, 2011; calls by dose curve; tested in HEK293 cells; further: potency means the concentration at half of the fitted maximal effect
LASV entry inh: qHTS for Inhibitors of binding or entry into cells for Lassa Virus; AID 540256, 2011; Lassa virus pseudotype entry inhibition, cell reporter; Potency, µM (top dose mostly 37.9 µM), for the others: top-dose activity change, negative = inhibition, most hits filed as inhibitors; 300,000 compounds, 1.2% hits; calls by dose curve; tested in HEK293 cells; further: potency means the concentration at half of the fitted maximal effect; nearly all actives have a fitted effect of over 50% in size
FMDV antiviral: High Throughput Screening for Foot and Mouth Disease Virus Antivirals; FMDV antiviral cell-based qHTS; Potency, µM (titrated, usually from 57.9 µM), inactives show at the top dose activity change, negative = inhibition, hits mostly inhibitors; 410,000 compounds, 1.2% hits; AID 1159524, 2015; calls by dose curve; tested in HEK293T cells; further: read-out not given here; potency means the concentration at half of the fitted maximal effect; nearly all actives have a fitted effect of over 45% in size
HCMV antiviral: qHTS Assay for inhibitors of the human cytomegalovirus (HCMV); HFF cells, HCMV-luciferase reporter, 72 h; active compounds read low; activity change, negative = inhibition, % at 57.5 µM; 410,000 compounds, 4.5% hits; AID 1259415, 2018; in the data active means activity change below about -60%; inconclusive means no clear call, values can overlap the other calls; inactive means above about -39%
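Compounds were evaluated in HFFs infected with an HCMV luciferase reporter virus (MOI 1 PFU/cell). Luciferase in lysates collected 72 h post infection served as the replication measure.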
* marks the source's active call; other numbers are inactive results; ! = not active in a repeat; [ ] = dose if it differs, or a comment. On the % scale 0 is the no-effect control and ±100 the full control effect.

For COc1cc(/C=C2\SC(=S)N(CCC(=O)N3CCCCC3)C2=O)cc(OC)c1OC the results were MARV entry inh inconclusive, LASV entry inh inconclusive, FMDV antiviral 28.2µM* and HCMV antiviral inconclusive.
CCNC(=S)NS(=O)(=O)c1ccc(CC)cc1 was read as MARV entry inh inconclusive, LASV entry inh 0.0%, FMDV antiviral 20.7% and HCMV antiviral -94.6*.
`O=C(Cn1c(=O)n(Cc2ccc3c(c2)OCO3)c(=O)c2oc3ccccc3c21)Nc1ccc(F)cc1` gave LASV entry inh 19.3%[46.1 µM], FMDV antiviral 18.1% and HCMV antiviral 37.0.
CC(=O)c1ccc(N2CCN(S(=O)(=O)c3ccc(-c4cnc(C5CC5)o4)cc3)CC2)cc1 was read as LASV entry inh 10.6%[46.1 µM], FMDV antiviral 31.6µM*! and HCMV antiviral -11.0.
`CC(=O)Nc1sc2c(c1CN1CCN(c3ccc(F)cc3)CC1)CCCC2` gave MARV entry inh 10µM*, LASV entry inh inconclusive, FMDV antiviral inconclusive and HCMV antiviral 1.2.
CC(=O)Nc1ccc(S(=O)(=O)N2CC3(C)CC2CC(C)(C)C3)cc1 (stereo not drawn) was read as MARV entry inh inconclusive, LASV entry inh inconclusive, FMDV antiviral 9.6% and HCMV antiviral inconclusive.
Screening Cc1ccc(NC(=O)Cn2nc(C(=O)O)c3ccccc3c2=O)cc1S(=O)(=O)N1CCCCC1 returned MARV entry inh -26.8%, LASV entry inh 2.6%, FMDV antiviral 39.8µM* and HCMV antiviral 2.1.
Screening Cc1ccc(Cl)cc1N1CCN(C(=O)c2cc3ccc4cccnc4c3[nH]2)CC1 returned LASV entry inh inconclusive, FMDV antiviral -11.5% and HCMV antiviral -70.0*.
`Cc1cc(C(C)(C)C)cc(C)c1S(=O)(=O)N1CCN(C(=O)c2cc([N+](=O)[O-])c[nH]c2=O)CC1` gave MARV entry inh -2.6%[46.1 µM], LASV entry inh inconclusive, FMDV antiviral inconclusive and HCMV antiviral -64.3*.
Screening COCC1CCCCN1C(=O)c1ccc(OC2CCN(Cc3ccccn3)CC2)cc1 (stereo not drawn) returned MARV entry inh inconclusive, LASV entry inh 1.6%, FMDV antiviral -7.8% and HCMV antiviral 25.9.
For CCn1cc(C(=O)NC2CCCCC2)c(=O)c2cc(S(=O)(=O)N(C)C)ccc21 the results were FMDV antiviral -4.8% and HCMV antiviral -7.9.
C=C(C)C(=O)OCC(O)COc1ccc(C(C)(C)c2ccc(OCC(O)COC(=O)C(=C)C)cc2)cc1 (stereo not drawn) was read as FMDV antiviral 39.8µM* and HCMV antiviral 36.2.
Screening Cc1ccccc1NC(=O)C(=Cc1ccc(C(=O)O)cc1)C(=O)Nc1ccccc1C returned MARV entry inh inconclusive, LASV entry inh inconclusive, FMDV antiviral 5.62µM* and HCMV antiviral -98.7*.
`Cc1ncc(CSSCc2cnc(C)c(O)c2CO)c(CO)c1O` gave HCMV antiviral -15.8.
Cc1ccc(-n2c(=O)c3oc4ccccc4c3n(CC(=O)Nc3ccccc3)c2=O)cc1C was read as LASV entry inh inconclusive, FMDV antiviral 7.0% and HCMV antiviral -66.5*.
`COc1ccc(Cn2cc(C(=O)c3ccc(OC)cc3)c(=O)c3cc4c(cc32)OCCO4)cc1` gave MARV entry inh -17.2%[46.1 µM], LASV entry inh inconclusive, FMDV antiviral -11.7% and HCMV antiviral inconclusive.
`Cc1ccc(CSc2nc3ccccc3c(=O)n2C)cc1` gave MARV entry inh inconclusive, LASV entry inh -14.6%, FMDV antiviral inconclusive and HCMV antiviral -65.4*.
Cc1c(CCOC(=O)c2ccc(Cl)cc2Cl)sc[n+]1CC(=O)c1ccc(Br)cc1 was read as FMDV antiviral -27.0% and HCMV antiviral 0.0.
`CC(=O)Nc1ccc(NC(=O)Cn2c(=O)n(-c3ccccc3)c(=O)c3oc4ccccc4c32)cc1` gave MARV entry inh inconclusive, LASV entry inh -0.8%, FMDV antiviral -11.0% and HCMV antiviral 0.0.
Screening Cc1cc(Nc2ccc(F)cc2)n2c(nc3ccccc32)c1C#N returned MARV entry inh 0.8%[46.1 µM], LASV entry inh 0.7%[46.1 µM], FMDV antiviral inconclusive and HCMV antiviral -24.6.
For Cc1[nH]c2ccccc2c1/C=C/C(=O)c1ccccc1 the results were MARV entry inh -32.4%, LASV entry inh inconclusive, FMDV antiviral 23.8% and HCMV antiviral 37.6.
`COc1cc(NC(=O)N2CCc3nc(NCc4cccc(Oc5ccccc5)c4)ncc3C2)cc(OC)c1OC` gave FMDV antiviral inconclusive and HCMV antiviral -92.1*.
`CSC(=S)NCc1cccnc1` gave MARV entry inh inconclusive, LASV entry inh inconclusive, FMDV antiviral -11.0% and HCMV antiviral -81.9*.
`COc1nnc(-c2ccc(N3CCCCC3)c(NC(=O)c3ccc(Cl)cc3)c2)c2ccccc12` gave MARV entry inh -0.9%[46.1 µM], LASV entry inh 2.4%[46.1 µM], FMDV antiviral inconclusive and HCMV antiviral -0.8.
`Cn1c(=O)c2c(ncn2CC(=O)OCCCC(=O)c2ccc(Br)cc2)n(C)c1=O` gave MARV entry inh inconclusive, LASV entry inh -18.8%[46.1 µM], FMDV antiviral inconclusive and HCMV antiviral inconclusive.
Screening COc1cccc(NC(=O)Cn2c(=O)n(-c3ccccc3)c(=O)c3oc4ccccc4c32)c1 returned MARV entry inh inconclusive, LASV entry inh inconclusive, FMDV antiviral -6.6% and HCMV antiviral -67.9*.
`Nc1cccnc1S(=O)(=O)c1cccc(C(F)(F)F)c1` gave MARV entry inh 5.7%[46.1 µM], LASV entry inh -30.3%, FMDV antiviral -5.5% and HCMV antiviral -1.0.
CCCNC(=O)c1ccc(-n2c(-c3ccccc3)cc3c2CCC(C)C3)cc1 (stereo not drawn) was read as LASV entry inh inconclusive, FMDV antiviral inconclusive and HCMV antiviral -99.2*.
For CCOc1ccc(N2C(=O)CC(NCCc3ccc(S(N)(=O)=O)cc3)C2=O)cc1 (stereo not drawn) the results were MARV entry inh 22.0%, LASV entry inh 6.8%, FMDV antiviral -7.2% and HCMV antiviral -11.3.
For COc1ccccc1C1C=C(c2ccc(F)cc2)Nc2nc(-c3ccc(Cl)cc3)nn21 (stereo not drawn) the results were MARV entry inh inconclusive, LASV entry inh -15.2%[46.1 µM], FMDV antiviral inconclusive and HCMV antiviral -23.6.
`CCOC(=O)CSc1nc(-c2ccccc2)nc2ccccc12` gave MARV entry inh -16.1%, LASV entry inh inconclusive, FMDV antiviral 1.5% and HCMV antiviral -8.4.
For CCOc1ccc(-c2nc(CSCC(=O)NCc3ccc(Cl)cc3)c(C)o2)cc1 the results were LASV entry inh -2.1%[46.1 µM], FMDV antiviral inconclusive and HCMV antiviral -66.0*.
Screening COc1ccccc1CNC(=O)C1CCCN1S(=O)(=O)c1ccc2c(c1)C(C)(C)C(=O)N2C (stereo not drawn) returned HCMV antiviral -5.8.
For Cc1ccc(/C(N)=N/OC(=O)C23CC4CC(CC(C4)C2)C3)cc1 the results were MARV entry inh 2.6%, LASV entry inh -16.8%, FMDV antiviral 17.4% and HCMV antiviral 4.5.
`CC(=O)NC(Cc1ccccc1)C(=O)NC1CCN(C(=O)c2ccc([N+](=O)[O-])cc2)CC1` (stereo not drawn) gave MARV entry inh 8.7%, LASV entry inh 6.7%, FMDV antiviral -14.9% and HCMV antiviral -22.1.
For CCOc1c(Br)cc(C2CC(=O)Nc3cc4c(cc32)OCO4)cc1OC (stereo not drawn) the results were MARV entry inh inconclusive, LASV entry inh inconclusive, FMDV antiviral -2.7% and HCMV antiviral 10.9.
COc1cc(-n2nc(C)c3c2OC(N)=C(C#N)C3c2ccccc2)c(Cl)c(Br)c1O (stereo not drawn) was read as MARV entry inh -54.4%, LASV entry inh -0.4% and FMDV antiviral 22.4µM*.
`Nc1ccccc1C(=O)OCCOc1ccccc1` gave MARV entry inh 10µM*, LASV entry inh inconclusive, FMDV antiviral -31.3% and HCMV antiviral 7.6.
